Most compounds without a hit are left out; they make up all but 18% or so of the library.
TDP1 cell CPT: DT40-hTDP1 cell growth loss with CPT; hit rate 12% among 420,000; chicken DT40 Tdp1-/-;hTDP1 cells + 20 nM CPT, ATP luminescence, 48 h; Potency, µM (highest dose often 46.2 µM), for inactives: at the highest dose activity change, negative = growth inhibition, actives largely listed as inhibitors; AID 686979; also: potency is read from the fitted curve at half-maximal effect; nearly all actives have a fitted effect of over 55% in size
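Chicken DT40 Tdp1-/- cells stably complemented with human TDP1 were seeded at 400 cells/well in medium containing 20 nM camptothecin, exposed to pin-transferred compounds, and grown at 37 °C for at least 48 hr. Viability was read as ATP luminescence.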
DT40 TDP1 no CPT: qHTS for Inhibitors of human tyrosyl-DNA phosphodiesterase 1 (TDP1): qHTS in cells in absence of CPT | DT40 Tdp1-/- hTDP1 cells, no CPT, ATP luminescence, 48 h | Potency, µM (series often up to 46.2 µM), for the others: top-dose activity change, negative = growth inhibition, usual class: inhibitors | hit rate 15% among 420,000 | AID 686978, 2013; also: potency is read from the fitted curve at half-maximal effect; nearly all actives have a fitted effect of over 55% in size
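Compound effects on proliferation are scored in DT40 Tdp1-/-;hTDP1 cells in the absence of CPT. ATP levels (CellTiter-Glo luminescence) are recorded after a ≥48 hr, 37 °C incubation.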
CtBP-E1A inh: CtBP/E1A binding inhibition | AlphaScreen GST-E1A/His-CtBP binding, 1536-well; hits give low values | activity change, % (test concentration not listed) | hit rate 0.49% among 340,000; in the data active = activity change below about -65%; inconclusive = mostly about -30% to -63%
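Steps: dispense buffer (Tris pH 8.0, NaCl 300 mM, TCEP 1 mM, BSA, Tween 20); add 5X protein mix (GST-E1A, His-CtBP, 125 nM each); pin 23 nL compound; 2 h at 37 °C, dark; add 5X beads (50 ug/mL); 1 h; read.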
TDP1 inh: TDP1 (human) enzyme inhibition; hit rate 0.28% among 350,000; AID 485290; Potency, µM (doses to about 130 µM), for the others: at the top dose activity change, negative = inhibition, actives largely listed as inhibitors; recombinant TDP1, AlphaScreen DNA substrate cleavage; also: potency is read from the fitted curve at half-maximal effect; nearly all actives have a fitted effect of over 40% in size
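Compounds were preincubated with Tdp1 (1 nM final) for 15 min at room temperature before substrate (15 nM final) started a 5 min reaction; beads (10 ug/ml final) were then added for 10 min before AlphaScreen detection.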
IL-1B inflam inh: blocks inflammasome-driven IL-1 beta release | THP-1 LPS/ATP IL-1B secretion, AlphaLISA, 16 h; hits give low values | activity change, % at 57.5 µM | hit rate 4.7% among 360,000; in the data active = activity change below about -50%; inconclusive = mostly about -30% to -49%
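THP-1 cells pretreated 1 hr with compounds (up to 57.5 uM final), then stimulated with LPS (250 ng/mL final) plus ATP (1.25 mM final); secreted IL-1B measured by AlphaLISA after 16 hr, decreased signal indicating inhibition.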
Six1-Eya2 inh: inhibitors of human Six1/Eya2 interaction. AlphaScreen GST-Six1/His-Eya2 binding, biochemical; hits give low values. activity change, % (test concentration not listed). hit rate 0.56% among 360,000. AID 651725; in the data active = activity change below about -65%; inconclusive = mostly about -30% to -63%
Target sequence (O00167 whole entry, looked up): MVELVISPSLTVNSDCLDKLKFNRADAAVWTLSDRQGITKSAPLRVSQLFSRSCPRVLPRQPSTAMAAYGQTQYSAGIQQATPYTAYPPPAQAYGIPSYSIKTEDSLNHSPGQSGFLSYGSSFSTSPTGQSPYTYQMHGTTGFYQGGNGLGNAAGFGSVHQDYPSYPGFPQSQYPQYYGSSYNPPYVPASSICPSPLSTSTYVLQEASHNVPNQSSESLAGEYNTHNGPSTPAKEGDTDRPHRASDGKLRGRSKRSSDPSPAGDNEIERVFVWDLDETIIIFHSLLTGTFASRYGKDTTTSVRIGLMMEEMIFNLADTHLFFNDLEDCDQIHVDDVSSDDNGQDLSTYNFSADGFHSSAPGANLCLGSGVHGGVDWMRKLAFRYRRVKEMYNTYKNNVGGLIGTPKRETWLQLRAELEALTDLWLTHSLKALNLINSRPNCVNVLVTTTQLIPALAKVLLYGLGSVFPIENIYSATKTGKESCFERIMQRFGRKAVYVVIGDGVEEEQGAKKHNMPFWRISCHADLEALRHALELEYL
Target sequence (Q15475 whole entry, looked up): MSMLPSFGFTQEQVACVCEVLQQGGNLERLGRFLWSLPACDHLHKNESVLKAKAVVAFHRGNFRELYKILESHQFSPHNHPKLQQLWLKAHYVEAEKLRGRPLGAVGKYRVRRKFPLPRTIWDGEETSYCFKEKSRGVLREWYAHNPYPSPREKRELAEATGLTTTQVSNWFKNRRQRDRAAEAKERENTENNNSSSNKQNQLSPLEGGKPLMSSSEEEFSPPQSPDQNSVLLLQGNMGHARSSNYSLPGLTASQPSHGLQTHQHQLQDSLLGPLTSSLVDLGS
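Compounds are tested against tagged Six1 and Eya2 proteins bridged by glutathione donor and nickel acceptor beads; after a one-hour incubation at 37 °C without light, AlphaScreen emission is recorded.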
The depositor's hits bear a star; u = inconclusive; x = not tested or not shown; [ ] = another dose, or the depositor's remark. Unless noted, calls follow the shape of the dose curve; as a rule, active = well fitted curve in the direction sought with a large enough effect; inconclusive = small, poorly fitted or top-dose-only effect, or another doubt; inactive = no such curve, though single readings can be large; an effect the other way counts as inactive or inconclusive. % is scaled to controls: 0 for no effect and ±100 for the full control effect.

SMILES	TDP1 cell CPT	DT40 TDP1 no CPT	CtBP-E1A inh	TDP1 inh	IL-1B inflam inh	Six1-Eya2 inh
COCC(C)NCc1cc2ccc(OC)cc2nc1N1CCN(c2ccc(F)cc2)CC1 (configuration not stated)	-6%[9.04 µM]	13µM*	x	x	x	x
Cc1cccc(NC(=O)CSc2ccc(-c3cccs3)nn2)c1C	1%	-22%	0	-2%	32	-5
COCCN1C(=S)NC(c2cccc(C(F)(F)F)c2)C(C(=O)N2CCOCC2)=C1C (configuration not stated)	6%	-12%	10	0%	3	1
CCOC1=C2CN(S(=O)(=O)c3ccc(C)cc3)[C@H](c3cccc4ccccc34)C[C@H]2C(C#N)(C#N)C(C#N)(C#N)C1	4.1µM*	5.8µM*	8	x	-26	-5
CC1Oc2ccccc2C=C1/C=N/NC(=O)[C@@H](C)NC(=O)OC(C)(C)C (some centres not stated)	u	u	-2	3%	u	0
CCOC(=O)c1c(OCC)[nH]c2c1cc(O)c1ccccc12	16µM*	18µM*	u	6%	-18	u
Cc1ccc(C(=O)N/C(=C\c2ccccc2)C(=O)OCc2ccccc2)cc1	29µM*	u	-2	1%	-51*	3
Nc1cc(Cc2ccccc2)ccc1O	23µM*	u	0	x	-25	-12
CCC(C)(C(=O)NC1CCCCC1)N(C(=O)CNC(C)=O)c1c(C)n(C)n(-c2ccccc2)c1=O (configuration not stated)	3%	-12%	1	-3%	17	-1
Cc1ccc(N)c(C(=O)CCCCC(=O)O)c1	2%	0%	1	2%	10	4
CCCS(=O)(=O)c1c(S(=O)(=O)CCC)c2c3ccccc3ccn2c1C(=O)OC	u	26µM*	0	-5%	u	-9
COc1ccc(C(=O)/C=C/Nc2ccc([N+](=O)[O-])cc2)cc1	-7%	-2%	-2	5%	-12	-6
Cc1ccc(Cl)cc1N1CCN(S(=O)(=O)c2ccc3[nH]c(=O)ccc3c2)CC1	-29%	u	-9	x	19	-2
COc1ccccc1NC(=O)N(Cc1ccco1)Cc1cc2cc(C)cc(C)c2[nH]c1=O	21µM*	15µM*	-8	7%	u	-18
Cn1nnnc1SCCNCc1cc(Cl)ccc1OCc1ccccc1	26µM*	23µM*	7	9%	-9	-3
Cc1ccc(C(C)C)c(OCCCN(C)Cc2ccccc2)c1	16µM*	23µM*	-2	3%	-21	4
Oc1ccc(/C(Cc2ccccn2)=N\Nc2ccccc2)c(O)c1	u	u	-14	5%	-180*	-13
CSc1ccc(/C=N/NC(=O)c2ccccc2Cl)cc1	16µM*	13µM*	-6	5%	-17	-12
CN(Cc1ccccc1)c1ncnc2c1nc1n2CCCC1	10%	-2%	x	6%	x	x
COc1ccc(S(=O)(=O)Nc2ccc(-c3ccc4nnc(C)n4n3)cc2)c(OC)c1	u	u	-6	-1%	-23	-6
COc1cccc(C(=O)Nc2ccc(S(=O)(=O)N(Cc3ccccc3)c3ccccc3)cc2)c1	u	5.8µM*	x	4%	x	x
COc1ccc(-c2csc(NC(=O)CN3C(=O)NC4(CCCC4)C3=O)n2)c(OC)c1	u	u	-7	2%	u	-2
Cc1ccc(CSc2ccc(S(=O)(=O)N3CCOCC3)cn2)cc1	-1%	5%	11	2%	12	10
COc1ccccc1NC(=O)CCSCCC(=O)Nc1ccccc1OC	7%	u	-4	-4%	21	3
COc1ccc(OC)c(S(=O)(=O)N2CCN(c3ccccc3)CC2)c1	11%	5%	-7	x	-9	-4
SMILES	TDP1 cell CPT	DT40 TDP1 no CPT	CtBP-E1A inh	TDP1 inh	IL-1B inflam inh	Six1-Eya2 inh
Cc1cccc(NS(=O)(=O)c2ccc3c(c2)CCN3C(=O)C2CCC2)c1	18µM*	18µM*	x	0%	x	x
COc1ccc(NCc2cc3cc4c(cc3n(CC(=O)Nc3ccccc3)c2=O)OCO4)cc1	5.2µM*	4.1µM*	x	11%	x	x
COc1cc(C(=O)Nc2nonc2-c2ccc(Cl)cc2)cc(OC)c1OC	u	u	x	5%	x	x
COc1cc(OC)cc(C(=O)Nc2ccc3nc4c(c(Nc5ccc(OC)c(OC)c5)c3c2)CCCC4)c1	4.1µM*	23µM*	x	15%	x	x
O=C(CCC1N=C2c3ccccc3N=C(SCc3ccccc3F)N2C1=O)NCc1ccccc1 (configuration not stated)	u	18µM*	x	1%	x	x
COc1ccc(C(=O)c2ccccc2Cl)cc1	-14%	-27%	17	4%	5	10
C/C(=N\Nc1ccc(S(=O)(=O)Nc2ccc(Cl)cc2)cc1[N+](=O)[O-])c1ccc(N2CCOCC2)cc1	u	u	-19	8%	-7	-18
Cc1ccccc1OCC(=O)Nc1ccc(S(=O)(=O)N(Cc2ccccc2)c2ccccc2)cc1	u	5.8µM*	x	-3%	x	x
O=C(Nc1cccc(F)c1)c1ccc2c(c1)OCO2	u	u	5	1%	-2	2
N/C(=N\OC(=O)c1ccccc1)C(Cc1ccccc1)C(=O)NOC(=O)c1ccccc1 (configuration not stated)	2.9µM*	2.6µM*	-6	x	-89*	4
C#CC[N+]1(CC#Cc2cccc(C)c2)CCCCC1	2.6µM*	2.3µM*	-1	8%	11	-3
CCOc1ccccc1/C=N/n1c(C2CCCCC2)n[nH]c1=S	-21%	-1%	-10	x	10	-5
O=C(COc1ccccc1-c1ccccc1)N/N=C/c1ccc2ccccc2c1	1.2µM*	0.92µM*	-2	-1%	20	-4

Compound activity (PubChem BioAssay)
